From PubChem BioAssay
697 NFkB inh: lowers PMA/ionomycin-induced NF-kB signal in 697 B cells; AID 435022; 697 B-cell NF-kB luciferase reporter, 16 h; inhibition, % at 4 µM; actives 0.33% (n = 330,000); in the data active = inhibition above about 35%
Mdm2 MdmX PPI: inhibitors of human Mdm2/MdmX interaction; SaOS-2 split-luciferase Mdm2/MdmX complementation, luminescence; O15151+Q00987; AID 485346; actives 3% (n = 330,000); inhibition, % at 8 µM;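 active = inhibition of at least 50% at 8 µM in the primary screen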
Target sequence (O15151 whole entry, looked up): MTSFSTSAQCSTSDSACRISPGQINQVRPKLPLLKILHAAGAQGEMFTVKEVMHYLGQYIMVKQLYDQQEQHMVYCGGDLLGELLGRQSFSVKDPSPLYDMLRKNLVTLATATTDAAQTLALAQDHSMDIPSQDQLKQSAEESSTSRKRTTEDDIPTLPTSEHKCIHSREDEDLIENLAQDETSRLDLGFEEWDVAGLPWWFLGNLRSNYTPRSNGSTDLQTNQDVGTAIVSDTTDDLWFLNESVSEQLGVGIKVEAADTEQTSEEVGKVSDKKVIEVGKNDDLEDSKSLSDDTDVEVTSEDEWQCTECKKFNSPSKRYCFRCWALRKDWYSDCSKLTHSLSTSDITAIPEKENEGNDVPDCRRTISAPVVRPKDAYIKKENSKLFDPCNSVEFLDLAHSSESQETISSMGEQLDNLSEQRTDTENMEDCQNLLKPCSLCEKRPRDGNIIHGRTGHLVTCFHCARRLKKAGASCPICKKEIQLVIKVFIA
Target sequence (Q00987 whole entry, looked up): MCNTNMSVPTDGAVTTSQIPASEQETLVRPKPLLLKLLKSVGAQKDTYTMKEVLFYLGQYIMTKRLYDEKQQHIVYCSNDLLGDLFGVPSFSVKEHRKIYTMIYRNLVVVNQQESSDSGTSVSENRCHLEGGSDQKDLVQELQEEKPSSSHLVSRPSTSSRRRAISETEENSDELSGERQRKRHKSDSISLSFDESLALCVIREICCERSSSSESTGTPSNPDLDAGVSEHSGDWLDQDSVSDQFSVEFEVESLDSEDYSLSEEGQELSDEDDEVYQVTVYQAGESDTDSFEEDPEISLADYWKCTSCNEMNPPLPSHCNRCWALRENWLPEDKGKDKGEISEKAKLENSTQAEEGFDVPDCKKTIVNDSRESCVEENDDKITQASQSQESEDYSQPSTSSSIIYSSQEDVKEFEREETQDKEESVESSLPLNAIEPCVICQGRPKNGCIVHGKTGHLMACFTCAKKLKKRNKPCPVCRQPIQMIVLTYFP
Gli-Sufu antag: antagonists of Gli-Sufu signaling; Sufu-KO-LIGHT fibroblasts, Gli luciferase reporter luminescence; inhibition, % at 5 µM; actives 0.74% (n = 340,000); AID 588413;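 active = inhibition above about 55%, limit read from the data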;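 also: 0% = DMSO-treated cells and 100% = wells with medium but no cells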
Beta apoptosis: blocks beta cell apoptosis. actives 0.8% (n = 300,000). INS-1E cytokine-induced death, ATP luminescence, 48 h; percent of positive-control rescue, neutral wells zero. protection from apoptosis, % (no concentration beside the values). AID 435005;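 active = Every replicate reaches about 75%, or at least half do and their mean reaches it too, limit read from the data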;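 also: 0% = cytokine-treated negative control wells and 100% = positive control rescue; higher means more ATP so stronger rescue from cytokine killing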
Jurkat NFkB inh: lowers PMA/ionomycin-induced NF-kB signal in Jurkat cells. inhibition, % at 4 µM. PMA/ionomycin-induced NF-kB luciferase reporter, luminescence. actives 0.53% (n = 330,000); in the data active = inhibition above about 50%
Mdm2 MdmX conf: human Mdm2/MdmX binding inhibition, confirmed. luminescent assay. inhibition, % at 8 µM. shares compounds with Mdm2 MdmX PPI. actives 55% (n = 10,000); in the data active = inhibition above about 40%
Full FLuc ctr: counter-screen for Mdm2/MdmX inhibitors: full-length luciferase; shares compounds with Mdm2 MdmX PPI; SaOS-2 full-length luciferase counterscreen, luminescence; inhibition, % at 8 µM; actives 77% (n = 6,200);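 active = mean inhibition at 8 µM reaching about 37%, which flags the compound as non-specific, limit read from the data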;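 also: p53-null SaOS-2 cells with luciferase driven by a doxycycline-inducible promoter; compound on cells about two nights before reading with doxycycline added after day one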
An asterisk follows results filed as active; x = no result given. Only some compounds are listed: those with a hit (about 4% of all), similar ones and a draw of the others.

SMILES	697 NFkB inh	Mdm2 MdmX PPI	Gli-Sufu antag	Beta apoptosis	Jurkat NFkB inh	Mdm2 MdmX conf	Full FLuc ctr
Cc1cccc(NC(=O)COC(=O)c2nn(C)c(=O)c3ccccc23)c1C	17	-6	2	-1	13	x	x
NCC(c1ccc(Cl)cc1Cl)c1c[nH]c2ccccc12 (centres undefined)	0	65*	0	38	18	33	x
CC(=O)c1c(C)[nH]c(C(=O)COC(=O)Cc2ccccc2F)c1C	-18	15	x	3	5	x	x
O=C(Nc1cccc([N+](=O)[O-])c1)c1cccc(C(=O)Nc2cccc([N+](=O)[O-])c2)c1	-33	76*	11	13	-15	45*	71*
C/C(=N/NC(=O)CN1CCN(S(=O)(=O)c2ccc(Br)cc2)CC1)c1ccco1	13	-1	13	2	14	x	x
Cc1ccc(C(=O)Cn2c(C(=O)/C=C/c3ccccc3)nc3ccccc32)cc1	-11	56*	9	41	3	55*	53*
Cc1ccc(NC2=C/C(=N/S(=O)(=O)c3cccs3)c3ccccc3C2=O)cc1	-97	53*	60*	103*	-24	61*	12
CN1CCC2(CC1)Nc1nc(SCc3ccc(Cl)cc3)nn1C1=C2CN(C)CC1	24	53*	6	-7	-1	34	x
C=CCNC(=O)c1c(O)c2cccc3c2n(c1=O)CCC3	-2	66*	-4	x	10	56*	53*
COc1ccc(Br)cc1/C=N/Nc1cccc(C(=O)O)c1	-37	-4	7	-4	-7	x	x
CCc1ccc2c(c1)C1(NN=C(c3cccc4ccccc34)S1)C(=O)N2 (centres undefined)	10	78*	x	63	6	75*	30
CCc1nc2c(s1)CCc1onc(-c3ccc(Cl)cc3)c1-2	8	-6	-7	x	1	x	x
C=CCN1C(=S)CC(c2ccccc2)=Nc2ccccc21	-1	8	-1	x	5	x	x
Cc1nnc(NC(=O)c2nc(S(=O)(=O)Cc3ccccc3C)ncc2Cl)s1	-99	95*	11	-38	4	71*	52*
Cc1cccc(OCCCC(=O)NNC(=O)c2ccccn2)c1	14	64*	-7	6	2	52*	41*
CCCCc1cc(=O)oc2cc(C)cc(OCC(=O)Nc3ccccn3)c12	-118	-14	-36	12	-75	x	x
COc1ccc(NS(=O)(=O)c2cc(C)ccc2NC(=O)c2cc(C)oc2C)cc1	-14	64*	-3	26	41	58*	126*
Cc1ccccc1NC(=O)c1cc(C(=O)c2cc(Cl)ccc2O)cn(-c2ccccc2C)c1=O	-22	78*	4	73	-20	71*	50*
CO/N=C\CC(=O)Nc1ccc(Oc2ccccc2)cc1	-35	52*	15	-9	42	63*	73*
CCOc1ccc(-c2cc(C(=O)NCCCn3ccnc3)c3cc(Br)ccc3n2)cc1	-8	100*	-31	108*	9	23	x
Cc1occc(=O)c1OCc1ccc(Cl)cc1Cl	1	9	-16	-7	1	x	x
CN(C)c1ccc(NC2=C(Cl)C(=O)c3ccccc3C2=O)cc1	-112	100*	-37	-21	-78	99*	2
CC1CC(C)CN(c2ncnc3c2cnn3-c2ccc(Cl)cc2)C1 (centres undefined)	-198	43	-10	x	-129	x	x
COc1cc(COc2ccc3c(C)c(CC(=O)O)c(=O)oc3c2C)cc(OC)c1OC	-33	-42	1	-3	-5	x	x
COc1ccc(NC(=O)CSc2ccc([N+](=O)[O-])cc2)cc1S(=O)(=O)N1CCOCC1	3	-10	x	x	3	x	x
SMILES	697 NFkB inh	Mdm2 MdmX PPI	Gli-Sufu antag	Beta apoptosis	Jurkat NFkB inh	Mdm2 MdmX conf	Full FLuc ctr
O=C(O)CCCCCN1C(=O)/C(=C/c2cn(-c3ccccc3)nc2-c2cccs2)SC1=S	x	x	-1	x	x	x	x
Cc1ccc(-c2nc3ccccc3[nH]2)cc1NC(=O)c1ccc2c(c1)OCO2	-6	16	7	-2	-10	x	x
CN(C)/N=C/C=C1\CCC/C(=C\c2ccc(F)c(F)c2)C1=O	-30	77*	6	19	-5	28	44*
Brc1ccc(C2C3=C(Nc4ncnn42)c2ccccc2OC3c2ccncc2)cc1 (centres undefined)	-20	29	9	-1	-1	x	x
O=C(Cn1c2ccccc2c(=O)c2cc([N+](=O)[O-])ccc21)Nc1ccccc1Cl	0	53*	5	9	-2	16	x
S=C(NCc1ccc2[nH]c3c(c2c1)CCCC3)Nc1ccccc1Cl	-11	64*	0	9	-8	29	x
CN(C)CCOc1ccc(-c2c(-c3ccccc3)sc3ccccc23)cc1	13	100*	12	83*	-9	30	x
O=C(CCS(=O)(=O)c1ccc(F)cc1)Nc1nc(-c2ccccn2)cs1	-51	69*	-15	2	-6	43*	39*
CCOc1ccc(C(=O)O/N=C(\N)c2ccc([N+](=O)[O-])cc2)cc1OCC	-30	60*	1	x	13	52*	125*
Oc1ccc(C[C@H]2CNCCN2CCc2cc(C(F)(F)F)cc(C(F)(F)F)c2)cc1	-6	58*	-1	-19	12	12	x
Cn1nc(C(=O)OCC(=O)Nc2ccc(C(N)=O)cc2)c2ccccc2c1=O	9	14	-4	-14	13	x	x
COc1cc(NC(=O)NNC(=O)c2cc3occc3n2C)cc(OC)c1OC	3	13	6	-2	6	x	x
Cc1nnc2ccc(-c3cccc(NS(=O)(=O)c4ccccc4Cl)c3)nn12	32	56*	21	5	2	57*	55*
CC(C)(C)c1ccc(/C=N/NC(=O)Cc2c[nH]c3ccccc23)cc1	-9	55*	0	-2	-17	-32	x
COc1ccc([C@@H]2[C@@H]3C(=O)N(C(C)(C)C)C(=O)[C@@H]3[C@]3(Cc4ccccc4)C(=O)N(c4ccc(C(F)(F)F)cc4)C(=O)N23)cc1	-1	85*	-5	2	9	90*	28
CC(C)CN(C(=O)CN1C(=O)C2CCCCC2C1=O)c1c(N)n(Cc2ccccc2)c(=O)[nH]c1=O (centres undefined)	17	1	-3	4	10	x	x
Cc1ccc(N=Nc2c(N)[nH]n3c(=O)cc(-c4ccccc4)nc23)cc1	-11	50	11	6	-11	x	x
COC(=O)[C@@]1(Cc2ccc(F)cc2)[C@H]2c3cc(C(=O)N4CCCC4)n(Cc4ccc(C(F)(F)F)nc4)c3C[C@H]2CN1C(=O)c1ccccc1	3	8	19	-5	9	x	x
COc1ccc(NC(=O)COC(=O)c2ccc(Cl)c(S(N)(=O)=O)c2)c([N+](=O)[O-])c1	-7	19	-4	-5	6	x	x
